NPSR antag = blocks cAMP signaling of the human neuropeptide S receptor | CHO-NPSR cells, cAMP TR-FRET, antagonist mode | Potency, µM (top dose mostly 38.3 µM), for inactives: at the highest dose activity change, negative = inhibition, usual class: inhibitors | actives 1% (n = 220,000) | Q6W5P4; active means well fitted curve in the direction sought with a large enough effect; inconclusive means small, poorly fitted or top-dose-only effect, or another doubt; inactive means no such curve, though single readings can be large; an effect the other way counts as inactive or inconclusive; further: potency means the concentration at half of the fitted maximal effect; nearly all actives have a fitted effect of over 50% in size
IMPase Li cell = membrane-permeable IMPase blocker, potentiated with lithium; CHO-M1 cells, IP1 TR-FRET (IP-One), carbachol + lithium; Potency, µM (top dose mostly 59.4 µM), for inactives: at the top dose activity, negative = IMPase inhibition, hits mostly inhibitors; actives 0.35% (n = 210,000); AID 1457; active means well fitted curve in the direction sought with a large enough effect; inconclusive means small, poorly fitted or top-dose-only effect, or another doubt; inactive means no such curve, though single readings can be large; an effect the other way counts as inactive or inconclusive;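 further: IP1 builds up when IMPase is blocked and the TR-FRET signal falls; potency means the concentration at half of the fitted maximal effect; plate controls were basal vehicle for no effect and high inhibitor control for full effect; nearly all actives have a fitted effect of over 50% in size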
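CHO cells stably expressing M1 receptor (2000/well, cultured 16–30 h) treated 30 min at 37C with compound plus low lithium. Cytosolic IP1 by TR-FRET (665/620 ratio and 620 channel) after 10 min lysis; AC50 by Hill fit.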
ALDH1A1 block = blocks purified human ALDH1A1 activity; P00352; Purified ALDH1A1, NADH fluorescence, propionaldehyde substrate; Potency, µM (top dose mostly 75.3 µM), for inactives: top-dose activity, negative = inhibition, hits mostly inhibitors; actives 7.3% (n = 220,000); AID 1030;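 further: potency means the concentration at half of the fitted maximal effect; plate controls were no enzyme wells and a reference inhibitor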
Target sequence (P00352 whole entry, looked up): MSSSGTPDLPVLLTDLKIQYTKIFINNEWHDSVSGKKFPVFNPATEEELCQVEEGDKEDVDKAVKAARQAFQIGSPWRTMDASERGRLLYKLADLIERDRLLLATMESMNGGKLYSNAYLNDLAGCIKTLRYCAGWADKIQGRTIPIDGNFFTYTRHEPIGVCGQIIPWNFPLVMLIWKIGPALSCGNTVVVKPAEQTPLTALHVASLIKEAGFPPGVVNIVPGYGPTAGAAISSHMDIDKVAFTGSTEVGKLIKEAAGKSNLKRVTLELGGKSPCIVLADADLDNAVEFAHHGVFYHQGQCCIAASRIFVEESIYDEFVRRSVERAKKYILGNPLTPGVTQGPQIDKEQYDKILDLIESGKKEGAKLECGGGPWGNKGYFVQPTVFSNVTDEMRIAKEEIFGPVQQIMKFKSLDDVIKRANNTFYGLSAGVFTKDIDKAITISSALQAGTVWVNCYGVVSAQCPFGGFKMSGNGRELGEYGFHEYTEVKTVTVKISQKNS
HPGD block = inhibitors of human 15-hydroxyprostaglandin dehydrogenase (HPGD) | purified HPGD, NADH fluorescence kinetic, PGE2 substrate | Potency, µM, for the others: at the highest dose activity change, negative = inhibition, actives largely listed as inhibitors | actives 4.3% (n = 150,000); further: potency means the concentration at half of the fitted maximal effect
Target sequence (P15428 whole entry, looked up): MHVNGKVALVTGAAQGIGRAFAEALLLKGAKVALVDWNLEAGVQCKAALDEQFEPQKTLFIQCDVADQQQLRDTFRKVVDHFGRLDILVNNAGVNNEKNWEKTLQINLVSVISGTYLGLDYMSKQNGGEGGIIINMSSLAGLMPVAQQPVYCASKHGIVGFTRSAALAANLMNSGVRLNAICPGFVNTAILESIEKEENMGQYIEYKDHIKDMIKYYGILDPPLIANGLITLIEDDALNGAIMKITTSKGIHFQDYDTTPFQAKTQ
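NADH formation kinetics: reaction with 30 uM PGE2 and 1 mM NAD+ (final), 20 nM enzyme, Tris-HCl pH 8 with Tween 20, after 15 min compound preincubation at room temperature. Fluorescence change, last versus first of five reads.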
IMPase inh = cell-permeable inhibitors of inositol monophosphatase (IMPase); inhibition (IP1 accumulation), % at 46.1 µM; 120,000 tested, under 10 active; CHO-M1 cells, IP1 accumulation, HTRF TR-FRET ratio; AID 901; active means well fitted curve in the direction sought with a large enough effect in the signal ratio, not every such curve was filed as active; inconclusive means small, poorly fitted or top-dose-only effect, or a change in a side signal; inactive means no such curve, though single readings can be large or run the other way; the % refers to the signal ratio;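 further: cells stimulated with carbachol in lithium chloride buffer; plate controls were DMSO basal wells for no effect and reference inhibitor wells for full effect; higher means more IMPase inhibition seen as more IP1 and lower FRET ratio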
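Seeded CHO-M1 cells were dosed with compound at up to 46 uM, stimulated with carbachol for 30 min, then lysed in IP-One detection reagents. Higher IP1 lowers the TR-FRET signal.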
PNC assembly inh = blocks assembly of the perinucleolar compartment; PC3M PTB-GFP, PNC prevalence imaging, 16 h; hits give low values; actives 3.1% (n = 140,000); activity change (PNC), negative = inhibition, % at 10 µM;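 active means readout at or below -70, meaning at least 70% loss of cells showing the perinucleolar compartment, a nuclear body marking cancer cells; inconclusive means readout between -30 and a set limit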;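 further: plate controls were DMSO wells for no effect and camptothecin positive control wells for full effect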
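PC3M cells stably expressing PTB-GFP, 750–1000 cells/well, treated 16 h at 37 °C with compound (23 nl of library stock), in duplicate. After paraformaldehyde fixation and Hoechst stain, imaged at 20x; PNC prevalence scored by image analysis.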
* = called active by the depositor; [ ] = remark or other dose. This is a sample that favours compounds with a hit; in the whole collection about 11% have one here. Unless noted, the call rests on the fitted dose curve; in most records, active means well fitted inhibition curve with a large enough effect (not every such curve was filed as active); inconclusive means small, poorly fitted or top-dose-only effect, or another doubt; inactive means no such curve, though single readings can be large or run the other way. Unless noted, on the % scale 0 is the no-effect control and ±100 the full control effect.

Results for CN(CCC(N)CC(=O)NC1C=CC(n2ccc(N)nc2=O)OC1C(=O)O)C(=N)N (stereo unspecified) ?
IMPase Li cell: 3%; ALDH1A1 block: 1%; HPGD block: -16%

What do the screens show for `O=C(Cc1ccccc1)NC(Oc1ccccc1Cl)C(Cl)(Cl)Cl` (stereo unspecified)?
NPSR antag: -28%; IMPase Li cell: 4%; ALDH1A1 block: inconclusive; HPGD block: inconclusive; PNC assembly inh: 10

Results for C=CCn1c(O)c(C=Nc2ccc(OC)cc2C)c(=O)[nH]c1=O ?
NPSR antag: 0%[46.1 µM]; IMPase Li cell: 25%[38.3 µM]; ALDH1A1 block: inconclusive; HPGD block: inconclusive; IMPase inh: -2; PNC assembly inh: -3

Results for CCCC(C)C(=O)NC1CCSC1=O (stereo unspecified) ?
NPSR antag: -9%[46.1 µM]; IMPase Li cell: -5%[38.3 µM]; ALDH1A1 block: 6%; HPGD block: 7%; IMPase inh: -6; PNC assembly inh: 27

Results for O=C1CCC[C@H]2[C@@H]3CCCN4CCC[C@H](CN12)[C@H]34 ?
IMPase Li cell: 7%; ALDH1A1 block: -5%; HPGD block: -11%

How did Cn1c(O)c(/C=N/Nc2ccccc2)c(=O)n(C)c1=O do in these assays?
NPSR antag: -7%; IMPase Li cell: 4%; ALDH1A1 block: 10µM*

Results for CCCCC/C=C\C/C=C\C/C=C\C/C=C\CCCC(=O)Nc1ccc(O)cc1 ?
NPSR antag: inconclusive; IMPase Li cell: 13%; ALDH1A1 block: inconclusive; HPGD block: 35µM*; IMPase inh: -3

Results for N[C@@H](Cc1cc(Br)c(O)c(Br)c1)C(=O)O ?
NPSR antag: 1%; IMPase Li cell: 0%; ALDH1A1 block: inconclusive; HPGD block: -12%; PNC assembly inh: -18

Results for CCCCCCCC(=O)NC(Oc1ccccc1[N+](=O)[O-])C(Cl)(Cl)Cl (stereo unspecified) ?
NPSR antag: -2%[46.1 µM]; IMPase Li cell: -4%[38.3 µM]; ALDH1A1 block: -6%; HPGD block: 10µM*; IMPase inh: 8; PNC assembly inh: 18

What do the screens show for `O=c1[nH]c(=O)n(Cc2ccc(F)cc2)c(O)c1C=NCCCN1CCOCC1`?
NPSR antag: 0%[46.1 µM]; IMPase Li cell: 26%[38.3 µM]; ALDH1A1 block: 3%; HPGD block: -7%; IMPase inh: 0; PNC assembly inh: 20

Results for Cc1nn(-c2ccccc2)c2c1C(c1ccc(F)cc1F)C(C#N)=C(N)O2 (stereo unspecified) ?
NPSR antag: -16%[46.1 µM]; IMPase Li cell: 25%[38.3 µM]; ALDH1A1 block: 13µM*; HPGD block: 28µM*; IMPase inh: 3; PNC assembly inh: inconclusive

How did CCOC(=O)c1c(/N=C/c2c(O)n(-c3ccccc3F)c(=S)[nH]c2=O)sc2c1CCCC2 do in these assays?
NPSR antag: -6%[46.1 µM]; IMPase Li cell: 26%[38.3 µM]; ALDH1A1 block: 1.3µM*; HPGD block: 22µM*; IMPase inh: 3; PNC assembly inh: inconclusive

Results for CCC(C)N1C(=O)/C(=C\c2ccc(N3CCCCCC3)cc2)C(=O)NC1=S (stereo unspecified) ?
NPSR antag: -36%; IMPase Li cell: -2%; ALDH1A1 block: 0.13µM*; HPGD block: 20µM*; PNC assembly inh: -12

How did CC(C)OC(=O)C1C2c3ccccc3C(c3ccccc32)C1C(=O)O (stereo unspecified) do in these assays?
NPSR antag: 8%; IMPase Li cell: 19%; ALDH1A1 block: -13%

How did O=C(Oc1c(Cl)cc(Cl)c2ccccc12)N1CCCCC1 do in these assays?
NPSR antag: inconclusive; IMPase Li cell: 23%[38.3 µM]; ALDH1A1 block: -3%; HPGD block: -2%; IMPase inh: 4; PNC assembly inh: inconclusive

What do the screens show for `C/C=C/c1ccc(OC)cc1`?
IMPase Li cell: 5%; ALDH1A1 block: inconclusive; HPGD block: -9%

Results for O=C1NC(=O)C(=Cc2coc3ccc(O)cc3c2=O)C(=O)N1 ?
NPSR antag: inconclusive; ALDH1A1 block: 3.5µM*

How did C=C(Cl)CCl do in these assays?
IMPase Li cell: -11%; ALDH1A1 block: 20µM*; HPGD block: -2%

What do the screens show for `Cc1nn(Cc2ccccc2)c2c1C(c1ccco1)C(C#N)=C(N)O2` (stereo unspecified)?
NPSR antag: -12%[46.1 µM]; IMPase Li cell: 29%[38.3 µM]; ALDH1A1 block: 28µM*; HPGD block: -18%; IMPase inh: -3; PNC assembly inh: inconclusive

What do the screens show for `NC(Cc1ccc(N(CCCl)CCCl)cc1)C(=O)O` (stereo unspecified)?
NPSR antag: -12%[46.1 µM]; IMPase Li cell: 10%; ALDH1A1 block: 32µM*; HPGD block: 3%

What do the screens show for `CC1CCc2c(sc3nc(CSc4n[nH]c(N)n4)[nH]c(=O)c23)C1` (stereo unspecified)?
NPSR antag: -4%; IMPase Li cell: 1%; ALDH1A1 block: inconclusive; HPGD block: -16%; PNC assembly inh: -95*

Results for O=C(CNC(=O)c1ccccc1)NCC(=O)OCC(=O)c1ccc([N+](=O)[O-])cc1 ?
NPSR antag: -7%[46.1 µM]; IMPase Li cell: 3%; ALDH1A1 block: 0.89µM*; HPGD block: -6%; IMPase inh: 1; PNC assembly inh: -10

Results for Nc1ccccc1N=Cc1c(O)n(CCC2=CCCCC2)c(=O)[nH]c1=O ?
NPSR antag: -10%[46.1 µM]; ALDH1A1 block: 2.8µM*; IMPase inh: 4; PNC assembly inh: inconclusive

Results for O=C(CNC(=O)c1ccc(Cl)cc1)Nc1ccc(Br)cc1C(=O)c1ccccc1 ?
NPSR antag: -23%; IMPase Li cell: 7%; ALDH1A1 block: inconclusive; HPGD block: -19%; PNC assembly inh: 3

How did COc1ccc(N/N=C/c2c(O)n(-c3cccc(C)c3)c(=O)[nH]c2=O)cc1 do in these assays?
NPSR antag: 7%; IMPase Li cell: 12%; ALDH1A1 block: 3.2µM*

How did CN1CCN(c2ccc(Cl)cc2N)CC1 do in these assays?
NPSR antag: -10%; IMPase Li cell: 2%; ALDH1A1 block: 10%

Results for C/C(=N\Nc1ccccc1)c1c(O)n(-c2ccccc2)c(=O)[nH]c1=O ?
NPSR antag: 7%; ALDH1A1 block: inconclusive
